High-throughput results from PubChem BioAssay.
BJeLR viability – BJeLR cell viability loss. BJeLR (HRASV12) viability, CellTiter-Glo ATP luminescence, 48 h. inhibition, % (test concentration not listed). 300,000 compounds, 0.17% hits; in the data active = inhibition above about 50%
PrPC TRFRET – reduces human prion protein on the cell surface; cell surface PrPC, TR-FRET read-out; inhibition, % at 13.8 µM; 370,000 compounds, 0.43% hits; AID 720596; in the data active = inhibition above about 24%; note: 0% = median of the test wells and 100% = reference compound wells
RecA splice inh – inhibitors of M. tuberculosis RecA intein splicing; 290,000 compounds, 0.75% hits; P9WHJ3; cell-free RecA intein splicing, fluorescence; AID 2221; inhibition, % (concentration not given with the values); in the data active = inhibition above about 30%;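 note: 0% = vehicle wells and 100% = reference inhibitor control wells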
GDH-TPI counter – GDH-TPI coupled enzyme inhibition counter-screen | GDH-TPI coupled enzyme counterscreen, NADH absorbance | inhibition, % at 4.8 µM | 360,000 compounds, 1.2% hits; in the data active = inhibition above about 30%;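 note: 0% = DMSO wells and 100% = wells lacking the enzyme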
Mtb FBA inh – Mtb fructose-bisphosphate aldolase inhibition; P9WQA3; purified M. tuberculosis FBA, fluorescence read-out; inhibition, % at 1 µM; 360,000 compounds, 2.3% hits; in the data active = inhibition above about 27%;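 note: 0% = vehicle and 100% = reference inhibitor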
Target sequence (P9WQA3 whole entry, looked up): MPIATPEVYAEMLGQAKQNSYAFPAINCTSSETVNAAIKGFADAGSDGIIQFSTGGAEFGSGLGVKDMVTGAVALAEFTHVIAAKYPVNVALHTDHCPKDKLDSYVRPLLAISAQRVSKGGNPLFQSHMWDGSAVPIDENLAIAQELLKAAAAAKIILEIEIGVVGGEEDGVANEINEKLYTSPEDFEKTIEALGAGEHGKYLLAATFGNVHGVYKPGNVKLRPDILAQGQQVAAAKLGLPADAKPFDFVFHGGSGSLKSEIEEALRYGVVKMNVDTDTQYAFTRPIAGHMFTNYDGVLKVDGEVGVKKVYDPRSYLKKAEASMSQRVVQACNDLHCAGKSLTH
Active calls of the source: *; nt = no result given; + = active, no number. Rows were chosen to be rich in hits. Some 4.2% of all compounds tested hit in one or more screens of this group.

SMILES	BJeLR viability	PrPC TRFRET	RecA splice inh	GDH-TPI counter	Mtb FBA inh
COC(=O)[C@]12C[C@H](CC(=O)NCCc3ccccc3OC)C(=O)N(Cc3ccco3)C1=C[C@H](C(C)(C)C)O[C@@H]2C	nt	-4	nt	nt	nt
CC(C)C[C@@H](NC(=O)OC(C)(C)C)C(=O)N1O[C@]23C=C[C@]14C[C@@H](O)CC[C@]4(C)C2CC[C@]1(C)[C@@H]([C@H](C)/C=C/[C@H](C)C(C)C)CC[C@H]13 (some centres undefined)	nt	7	nt	nt	nt
Oc1ccc(/C=N\Nc2cc(N3CCOCC3)nc(N3CCOCC3)n2)c(O)c1	5	0	-3	65*	0
O=C(OC12CCCN(C1)/C(=C/c1cccnc1)C2)c1ccc(F)cc1 (centres undefined)	nt	11	nt	nt	nt
c1ccc2c(c1)cc1ccc3cccc4ccc2c1c34	nt	1	nt	9	34*
Cc1cc(C)cc(NC(=O)OC2CC3CC2[C@H]2CCCCN2[C@H]3C)c1 (some centres undefined)	nt	2	nt	nt	nt
COc1cccc(-c2c(C(=O)N/N=C(\C)c3cccs3)nnn2-c2nonc2N)c1	-2	2	-4	31*	4
Cc1nn(-c2ccccc2)c2sc(C(=O)O)cc12	1	-20	0	5	0
O=C(NCc1ccccc1F)C1C2C=CC3(CN(Cc4ccccc4)C(=O)C13)O2 (centres undefined)	nt	-8	nt	nt	nt
Cc1c(Cc2ccccc2)c(=O)oc2cc(O)ccc12	0	3	-18	27	+
COC(=O)c1ccc(Cn2ccc3ccc(-c4ccc5ccn(Cc6ccc(C(=O)OC)cc6)c5c4)cc32)cc1	nt	-1	nt	nt	nt
CCOC(=O)c1c(C)[nH]c(C(=O)OCC(=O)Nc2ccc(Cl)cn2)c1C	nt	2	nt	11	4
O=C(CN(C(=O)OCC1c2ccccc2-c2ccccc21)[C@@H](Cc1ccccc1)C(=O)O)OCc1ccc(C(=O)NCc2ccccc2)cc1	nt	0	nt	nt	nt
CC(CC(=O)c1ccccc1)=NCCCN=C(C)CC(=O)c1ccccc1	nt	-3	nt	60*	-2
Cc1nn(C(=O)c2ccco2)c(C)c1Sc1ccc(Cl)cc1	12	-8	0	-2	4
O=C(c1ccoc1)N1CCN(c2cc(-c3ccco3)nc3cc(-c4ccccc4)nn23)CC1	nt	-9	nt	28	113*
C=CCn1c(O)c(N=NC(=S)Nc2cccc(OC)c2)c2ccccc21	36	3	14	35*	-10
COc1ccccc1C(=O)N1CCCC(c2nc(-c3cccs3)no2)C1 (centres undefined)	nt	1	nt	nt	nt
COC1=C/C(=C/c2c(N)n3nc(CC(=O)N4CCCCC4)sc3nc2=O)C=CC1=O	-8	nt	-1	34*	2
O=C1N=C(N2CCc3ccccc3C2)S/C1=C\c1cccc(O)c1	0	-19	9	32*	-2
Cc1ccc(-n2c(COc3ccccc3)nnc2SCC(=O)Nc2ccccc2-c2ccccc2)cc1	nt	0	nt	nt	nt
Fc1ccc(Oc2nc(-c3ccccc3)nnc2C(F)(F)F)cc1	0	0	62*	-3	13
C=C1C(=O)c2sccc2C(c2ccc(OC)c(OC)c2)C1COC(C)=O (centres undefined)	nt	96*	nt	10	5
COc1ccc(OC)c(/C=C2\N=C(c3ccccc3)OC2=O)c1	2	0	-15	8	0
COc1cc2c(cc1NC(=O)CSc1nnc(-c3cccc(Cl)c3)n1-c1ccccc1)oc1ccccc12	nt	-4	nt	nt	nt
SMILES	BJeLR viability	PrPC TRFRET	RecA splice inh	GDH-TPI counter	Mtb FBA inh
COc1cccc(-c2c(C(=O)N/N=C/c3ccco3)nnn2-c2nonc2N)c1	2	-8	0	33*	-1
COC(=O)C1=C(C)N(Cc2ccccc2C(F)(F)F)C(=NCc2ccccc2C(F)(F)F)NC1c1cccc(F)c1 (centres undefined)	nt	3	nt	nt	nt
CC(C)(C)c1nc(SCC(=O)Nc2nc3c(s2)CCCC3)c2ccccc2n1	28	2	11	12	1
CCN(CC)CCNC(=O)c1cn(CC)c2cc(N3CCN(C(=O)c4ccco4)CC3)c(F)cc2c1=O	-2	0	-1	4	22
COC(=O)CSc1nc2nc(-c3cccs3)cc(C(F)(F)F)c2c(=O)[nH]1	-6	1	-1	-4	7
CCCCCCCCN1C(=O)[C@@H](CC(=O)NCc2ccccc2)C[C@@]2(C(=O)OC)C1=C[C@H](COCc1ccccc1)O[C@@H]2C	nt	4	nt	nt	nt
Cn1c(C(=O)NN)cc2cc(OCc3ccccc3)ccc21	-5	14	3	31*	5
CCC(=O)/C=C1\Sc2ccc(OC)cc2N1CCO	-4	-7	0	30	-4
CC(C)=CC(O)C/C(C)=C/COc1ccc2ccc(=O)oc2c1 (centres undefined)	-3	6	-1	17	83*
Cc1cccn2c(=O)c3cc(C(=O)NCC4CCCO4)c(=N)n(Cc4cccnc4)c3nc12 (centres undefined)	nt	-34	nt	13	+
CCOc1cc(/C=N/N=C(N)N)ccc1OCc1ccc(Cl)cc1	15	0	9	0	0
Cc1cc2cc3c(=O)[nH]c(=O)nc-3n(CC(O)C(O)C(O)CO)c2cc1C (centres undefined)	nt	-28	nt	26	149*
CCOC(=O)c1c(NC(=O)c2ccc(N3C(=O)[C@@H]4[C@H](C3=O)[C@H]3C=C[C@@H]4C3)cc2)sc2c1CC(C)CC2 (some centres undefined)	6	-1	-6	1	137*
Cc1ccc(CN[C@@H]2CC[C@@]34CCCN3C(=O)CCC[C@H]4C2)cc1	nt	-8	nt	nt	nt
Cc1cc2c(C(F)(F)F)cc(=O)oc2c2c1NCCC2	9	-1	nt	6	0
Oc1ccc2[nH]cc(CCc3ccccc3)c2c1-c1ccccc1	nt	-3	nt	nt	nt
CN(C)c1ccc(C(=O)NCC2CCN(C(=O)C(=O)c3cccs3)CC2)cc1	nt	13	nt	nt	nt
Cn1cc(CNC(=O)c2cc(-c3ccccc3)nc3ccc(Br)cc23)cn1	9	-1	-4	4	-1
CN1CCc2c(sc3nc(SCC(=O)N4CCCCC4)n(-c4ccccc4)c(=O)c23)C1	-5	0	4	39*	21
CC(=O)COc1ccc2cc(-c3ccccc3)c(=O)oc2c1	1	-17	-5	40*	+
COc1cc(C(=O)NCC2CCCO2)cc(OC)c1OC (centres undefined)	2	3	4	0	2
CCc1cc(=O)oc2cc(OCC(=O)NCC3CCC(C(=O)O)CC3)ccc12 (centres undefined)	-9	-6	-1	19	28*
CCN(CCOC(=O)Nc1ccc(Cl)cc1)C(=O)Nc1ccc(Cl)cc1	nt	12	nt	nt	nt
O=C(NCCCN1CCCC1=O)c1cc(-c2ccc3c(c2)OCO3)nc2ccccc12	-4	-2	1	34*	6
CCOc1ccc(NC(=S)NC(=O)/C=C/c2ccco2)cc1	-5	9	0	11	-4
COc1ccc(C/C(O)=C(\C#N)c2nc3ccccc3s2)cc1	4	nt	-2	46*	-3
O=C(NC(=S)NC1CCN(Cc2ccccc2)CC1)c1ccc(F)cc1	-1	-9	1	2	+
O=C(N/N=C/c1ccc(N2CCOCC2)cc1)c1ccccn1	-2	1	0	67*	3
CC1Oc2ccccc2C=C1/C=N/Nc1ccc(C(=O)O)cc1 (centres undefined)	-5	20	-14	34*	3
Cn1nccc1C(=O)NC1CCCc2c1cnn2-c1cc(F)cc(F)c1 (centres undefined)	3	7	3	8	+
